In PubChem BioAssay (NCI):
Values joined by “and” are separate entries in the source; they are usually repeats but may differ in a detail not shown here. Identical values can stand only once. The panel holds about 83,000 compounds, 20% with a hit somewhere; the sample as a whole holds those more often.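 How to read the values: 0–100, growth inhibition (40 = 60% inhibited); 0, no net growth; -100 to 0, cell death (-40 = 40% of starting cells died; -100 = all dead).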 A number with no mark means an inactive call. Active and inactive are the calls of the source. Rule for the calls: active = growth percent below 10; inactive = the rest.

These compounds were tested on HL-60(TB) leukemia (assay: NCI-60 one-dose screen, 48 h (100 = growth as untreated, 0 = no growth, -100 = all killed)). Conditions: 10 µM unless noted.

First: N#CC1=C(N)n2nc(-c3ccncc3)nc2NC1c1cccc2ccccc12 (stereo unspecified)
Second: O=C(c1ccncc1)c1c(Cc2ccccc2)ccc2ccccc12
The growth of the first is higher: 89.8% for the first, 88.1% for the second.

Compared with `COc1ccc(-c2cnc(-c3ccc(F)cc3)[nH]2)cc1`, `COc1ccc2nc(C)cc(Nc3ccc(Cl)cc3)c2c1` is higher in growth: 74.9% for the first, 95.6% for the second.

First: CC/C(=C(/c1ccc(OCCN(C)C)cc1)c1ccc(OC(=O)CCCCCCCCC(=O)c2c(C)[nH]c(/C=C3\N=C(c4ccc[nH]4)C=C3OC)c2C)cc1)c1ccccc1
Second: CC(=O)/C(=C/c1ccc(-c2ccccc2)cc1)C(=O)c1ccccc1
The growth of the first is higher: 76.7% for the first, 56.3% for the second.

Going from `Cc1cc(Cl)c2c(Cl)ccc(Cl)c2n1` to `CN1CCN(Cn2nc(-c3cc(F)c(Cl)cc3Cl)n(/N=C/c3ccc(N(C)C)cc3)c2=S)CC1`, the growth falls from 96.2% to 83.1%.

Compared with `Nc1nc2ncc(CCNc3ccc(C(=O)NC(CCC(=O)O)C(=O)O)cc3)nc2c(=O)[nH]1` (stereo unspecified), `COc1ccc(Nc2cc(Cl)ccc2C(=O)O)cn1` is lower in growth: 144% for the first, 96.3% for the second.

Going from `O=c1c2c(c3ccccc3n1-c1ccccc1)NC(=S)NC2c1ccccc1` (stereo unspecified) to `c1ccc2cc3nc4cc5ccccc5cc4nc3cc2c1`, the growth rises from 44.3% to 90.5%.

Compared with `CCOC(CN1CCN(CC(C)C(=O)c2ccccc2)CC1)c1ccccc1` (stereo unspecified), `CCOC(=O)N1CCN(CCCCl)CC1` is lower in growth: 110% for the first, 85.6% for the second.

Compared with `CC1(C)C2CC1C1(/C=N\Nc3ccccc3)C(C2)C(C#N)(C#N)C1(C#N)C#N` (stereo unspecified), `Cc1ccc([C@@H]2C[C@H](O)Cc3ccccc3N2)s1` is higher in growth: 89.9% for the first, 121% for the second.

First: C=CC(=O)NC(=O)Nc1ccccc1Cl
Second: COc1ccc2c(c1)C(=O)c1c-2c(OCCN(C)C)nc2cc(OC)ccc12
The growth of the first is higher: 33.4% for the first, 27.2% for the second.

Work on `C=C(C)[C@@H]1CC[C@]2(C(=O)NCC#CCN3CCN(C)CC3)CC[C@]3(C)[C@H](CC[C@@H]4[C@@](C)(CCC#N)[C@H](C(=C)C)CC[C@]43C)[C@@H]12` yielded a growth of 10.9%.

In the case of `Fc1c[c-]c(-c2ccccn2)c(F)c1.Fc1c[c-]c(-c2ccccn2)c(F)c1.[Cl][Pt+].[Cl][Pt+].c1ccc([PH+](C[PH+](c2ccccc2)c2ccccc2)c2ccccc2)cc1`, the growth is reported as 6.62% (active).
In the case of `O=C(Nc1ccc(Cl)cc1)c1cc(-c2ccc(F)cc2)c2sc(=O)[nH]c2n1`, the growth is reported as -30.6% (active).
`O=C1/C(=C/c2ccccc2Br)COc2ccc(O)c(O)c21` was tested, and the growth was -9.04% (active).
In the case of `Cn1ccnc1C(=O)/C=C/c1ccc(CC(=O)Nc2ccc(C(F)(F)F)cc2)cc1`, the growth is reported as -2.06% (active).
With `Nc1ncnc2c1ncn2C1OC(CO)C(O)C1O` (stereo unspecified) the growth was 65.5% and 84.5% and 105%.
For `COc1ccc2c(c1)c1nc3cc(C)c(C)cc3nc1n2CCN(C)C`, the growth was -26.4% (active).
With `C#CCOc1ccc2ncnc(Nc3ccc(NC(=O)CCl)cc3)c2c1` the growth was -57.5% (active).
